Assay outcomes (PubChem BioAssay)
Autofluor 339: intrinsic fluorescence of library compounds, ex339/em460 – biochemical, MLSMR library, data from DPM-DC assay, artefact control, profiling panel; compound autofluorescence, ex339/em460 nm, NADH buffer; stronger effect = higher value; 1 = no-compound wells, NADH background; actives 5.5% (n = 65,000); AID 709; fluorescence fold increase at 10 µM;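 active means at 10 µM, mean starting fluorescence two-fold or more over control wells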;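 further: signal is the first read of a kinetic run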
MK inhibit: blocks S. pneumoniae mevalonate kinase; purified MK, PK/LDH-coupled NADH absorbance 340 nm; inhibition, % at 10 µM; actives 0.48% (n = 65,000);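 active means ranked among the strongest by inhibition in the single 10 µM screen, a fixed top-ranked set picked for dose follow-up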
DPM-DC inhibit: blocks S. pneumoniae diphosphomevalonate decarboxylase; purified DPM-DC, PK/LDH coupled NADH fluorescence; calls only at 10 µM; actives 0.49% (n = 65,000);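 active means the 320 compounds with the highest percent inhibition in the single-dose primary screen, excluding strongly autofluorescent ones, cut at about 32% in these data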;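 further: kinetic rate of NADH fluorescence loss reporting ADP formed by the decarboxylase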
NADH enzymes: blocks coupling enzymes of NAD/NADH assays; coupled PK/LDH NADH assays, four targets; IC50, µM (highest dose often 10 µM); actives 0.02% (n = 65,000); AID 774;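 active means single-dose screening hits from any of four coupled enzyme assays that gave an IC50 when retested across doses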;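 further: the DPM-DC format reads NADH fluorescence rather than 340 nm absorbance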
Spn PMK inh: inhibitors of Streptococcus pneumoniae phosphomevalonate kinase; purified PMK, PK/LDH-coupled NADH absorbance 340 nm; inhibition, % at 10 µM; actives 0.49% (n = 65,000);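 active means top-ranked compounds by inhibition in the single 10 µM screen, taking a fixed number of the strongest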
Each line names hits and unclear results; the compound was inactive in the other large screens. In the library only some 6.6% were active in any assay of this set; here they are far more common.

CCN(CC)C(=O)COc1cccc2ccccc12	none
Cc1ccc(C2NC(=O)c3c(sc4c3CCN(C)C4)N2)o1 (stereo unspecified)	none
Cc1ccc(S(=O)(=O)Nc2ccccc2C(N)=O)cc1	Autofluor 339 3.89 (not shown: DPM-DC inhibit)
COc1ccc(Cl)cc1NC(=O)CN1CCC(n2nnc3ccccc32)CC1	none
N=C1C=CC=C2C1=NC1(CCCCC1)N2O	none
COC(=O)c1cc(OC)c(OC)cc1NC(=O)c1oc2ccccc2c1C	Autofluor 339 2.5, DPM-DC inhibit active
O=C(OCC(=O)N1CCN(C(=O)c2ccco2)CC1)c1cc(-c2ccccc2)nc2ccccc12	none
Cc1nn(-c2ccc(C(=O)O)cc2)c(N)c1-c1ccccc1	none
O=S(=O)(c1ccc(F)cc1)N1CCC(N2CCCC2)CC1	MK inhibit 50
Cc1ccc(-c2nc3ccccc3o2)cc1NC(=O)c1ccc2c(c1)OCO2	none
CCCCn1c(-c2ccccc2)nc2c(=O)n(C)c(=O)[nH]c21	Autofluor 339 3.7 (not shown: DPM-DC inhibit)
Fc1ccc(-c2nn3c(C4COc5ccccc5O4)nnc3s2)cc1 (stereo unspecified)	none
CC(C)Cn1c(N)c(C(=O)NCCN2CCOCC2)c2nc3ccccc3nc21	Autofluor 339 2.9 (not shown: DPM-DC inhibit)
c1ccc(Cn2c(-c3ccco3)nc3nc4ccccc4nc32)cc1	Autofluor 339 3.7 (not shown: DPM-DC inhibit)
COc1ccc2[nH]c(=O)c(CN(C(=O)NC3CCCCC3)C3CCCC3)cc2c1	Autofluor 339 2.5
N#CC1=C(N)Oc2n[nH]c(-c3ccc(F)cc3)c2C1c1ccncc1 (stereo unspecified)	none
Cc1ccc(S(=O)(=O)c2cc3c(=O)n4ccccc4nc3n(Cc3ccco3)c2=N)cc1C	Autofluor 339 3.51 (not shown: DPM-DC inhibit)
CCOC(=O)N1CCC(n2c(SCC(=O)Nc3nccs3)nc3ccsc3c2=O)CC1	none
COc1ccc(C2C(=O)N(C3CCCCC3)CC(=O)N2Cc2ccco2)cc1 (stereo unspecified)	none
Cc1nn(-c2ccccc2)c2sc(C(=O)N3CCOCC3)cc12	none
CCCS(=O)(=O)n1nc(-c2ccc(OC)cc2OC)cc1N	none
COC(=O)Nc1c(-c2ccccc2)nc2ccc(C)cn12	Autofluor 339 3.8 (not shown: DPM-DC inhibit)
CCC(c1nnnn1C(C)C)N1CCN(C2CCCC2)CC1 (stereo unspecified)	none
CC(C)C(=O)Nc1cccc(C(=O)Nc2nccs2)c1	none
Cc1cccc(-n2c(SCc3cc(=O)n4ccsc4n3)nc3ccccc32)c1	none
CCN1CCN(C(c2ccc(F)cc2)c2nnnn2Cc2cccs2)CC1 (stereo unspecified)	Spn PMK inh 27
CN1CCN(CCCNC(=O)c2ccc3c(c2)N(Cc2ccccc2)CCS3)CC1	Autofluor 339 2.11 (not shown: DPM-DC inhibit)
c1ccc(N2CCN(c3cnccn3)CC2)nc1	DPM-DC inhibit active
CN(C(=O)C1CCOC1)c1nnc(C2CCOC2)s1 (stereo unspecified)	Spn PMK inh 27
Cc1cc(N2CCC(C)CC2)n2nc(C)c(-c3ccccc3)c2n1	Autofluor 339 2.4
CCOC(=O)N1CCN(C(=O)c2ccc3nc4ccsc4c(=O)n3c2)CC1	Autofluor 339 2.2 (not shown: DPM-DC inhibit)
O=C(CCCCCNS(=O)(=O)c1ccc(Br)cc1)NCCN1CCOCC1	none
Cc1ccc(-n2nc3ccc(N)cc3n2)cc1	Autofluor 339 2.1 (not shown: DPM-DC inhibit)
O=C(CSc1nc2ccccc2c(=O)[nH]1)Nc1ccc(S(=O)(=O)N2CCCC2)cc1	none
O=c1c2ccccc2c2ccccc2c(=O)n1Cc1ccco1	none
N=c1c(S(=O)(=O)c2ccccc2)cc2c(=O)n3ccccc3nc2n1CCN1CCOCC1	Autofluor 339 3.66 (not shown: DPM-DC inhibit)
CCn1c2ccccc2c2cc(NC(=O)N3CCOCC3)ccc21	Autofluor 339 2.1
CN(C)S(=O)(=O)Nc1ccccc1C(N)=O	Autofluor 339 2.92 (not shown: DPM-DC inhibit)
Cc1ccccc1CS(=O)(=O)CCC(=O)N1CCN(c2ccc(N3CCOCC3)nn2)CC1	Autofluor 339 3.42 (not shown: DPM-DC inhibit)
CN(Cc1ccccc1)Cc1nc2c([nH]1)c(=O)n(C)c(=O)n2C	none
COC(=O)c1cc(Br)c(=O)n(Cc2ccc(OC)c(OC)c2)c1	none
COc1ccc(-c2cc3ccccc3oc2=O)cc1NC(=O)c1ccc(Br)o1	Autofluor 339 3.8 (not shown: DPM-DC inhibit)
